Where “and” joins values, the source holds several entries; their conditions need not be identical. Equal entries are not always repeated. Records with an inconclusive call do not appear. Calls of active or inactive are those of the source. Unless noted, calls come from the whole dose curve; as a rule, active = well fitted curve in the direction sought with a large enough effect; inconclusive = small, poorly fitted or top-dose-only effect, or another doubt; inactive = no such curve, though single readings can be large; an effect the other way counts as inactive or inconclusive.
Experiments:
[1] = qHTS Validation Assay to Find Inhibitors of Chronic Active B-Cell Receptor Signaling (AID 485345; active = well fitted curve in the direction sought with a large enough effect in the main read-out, with a control signal flat, not every such curve was filed as active;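 note: 0% = untreated basal cells and 100% = 10 µM MG-132 proteasome inhibitor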)
Outline: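 Read-out: ratio of filter-corrected green (IkappaBalpha fusion) to red (native) luciferase signal in doxycycline-induced TMD8 cells after 4 h at 37C. Titration spanned 46 uM–3 nM; Data were normalised to basal cells and 10 uM MG-132 wells.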

[2] = target: Beta-2 adrenergic receptor (Homo sapiens) (UniProt P07550); test: qHTS validation assay of beta-arrestin-biased ligands of beta2-adrenergic receptor (AID 485366); note: 0% is about no effect
Outline: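 Tango cells expressing recombinant beta2-AR and beta-arrestin with tTA-driven luciferase, in DMEM with 1% FBS. Compounds were titrated up to 46 microM for 18 hr at 37 degrees C. Luminescence was read 15 min after substrate; curves were fitted and class-assigned.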

[3] = target: ATP-dependent 6-phosphofructokinase (Trypanosoma brucei brucei) (UniProt O15648); test: qHTS Validation Assay to Find Inhibitors of T. brucei phosphofructokinase (AID 485368)
Outline: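 Activity was read as ADP production by luminescence (ADP-Glo) after 45 min at room temperature. The enzyme was 1.25nM PFK in 0.1M TEA pH 8.0 with 0.5 mM F6P, 0.1mM ATP and 5 mM MgCl2. Compounds were titrated up to 57 uM and % activity normalized to no-enzyme and full-enzyme controls.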

[4] = Quantitative high throughput screen for delayed death inhibitors of the malarial parasite plastid, 96 hour incubation (AID 488745); note: series mostly up to about 29 µM; % is set by controls: 0 for no effect and ±100 for the full control effect; nearly all actives have a fitted effect of over 70% in size
Outline: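 Luciferase-expressing P. falciparum in erythrocytes (2% hematocrit, 0.1% parasitemia) incubated with compound for 96 h at 37 C, 5% CO2, in RPMI 1640 with 0.5% Albumax. Growth inhibition read as decreased luminescence.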

[5] = target: Thioredoxin reductase 1, cytoplasmic (Rattus norvegicus) (UniProt O89049); test: qHTS Assay for Substrates of Mammalian Selenoprotein Thioredoxin Reductase 1 (TrxR1) (AID 488772);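 note: NADPH fluorescence in the first read after selenite addition and not the 8 min delta; series mostly up to about 57 µM; 0% is about no effect; a drop in NADPH fluorescence below the no-compound background marks a TrxR1 substrate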
Outline: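 Quantitative HTS in Tris-HCl buffer at pH 7.5 with EDTA and Tween-20, using rat TrxR1, 400 uM NADPH and 400 uM selenite (final). A fall in initial NADPH fluorescence relative to background marked substrate behaviour.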

[6] = target: Flap endonuclease 1 (Homo sapiens) (UniProt P39748); test: qHTS Validation Assay for the Inhibitors of Human Flap endonuclease 1 (FEN1) (AID 488816); note: potency is the fitted concentration of half-maximal effect
Outline: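 Readings taken at 0 and 15 min after starting the reaction with 50 nM (final) substrate supplied the signal. Compounds had first sat with 10 nM FEN1 reagent for 15 min at room temperature. Values come from Hill-equation concentration-response fits.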

[7] = target: M-phase phosphoprotein 8 (Homo sapiens) (UniProt Q99549); test: qHTS Validation Assay for Inhibitors for MPP8 Chromodomain Interactions with Methylated Histone Tails (AID 488949); note: nearly all actives have a fitted effect of over 55% in size; note: potency is the fitted concentration of half-maximal effect
Outline: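 Chemiluminescent proximity assay: histidine-tag capture via nickel acceptor beads, biotin peptide via streptavidin donor beads. Protein and peptide each at 50 nM, pH 7.4, with 30 min incubations at room temperature for complex formation, compound exposure and bead binding.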

[8] = target: Chromobox protein homolog 1 (Homo sapiens) (UniProt P83916); test: qHTS Validation Assay for Inhibitors of HP1-beta Chromodomain Interactions with Methylated Histone Tails (AID 488953); note: nearly all actives have a fitted effect of over 50% in size; note: potency is the fitted concentration of half-maximal effect
Outline: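 HP1-beta (50 nM) preformed 30 min with biotinylated H3(1-18)K9me3 peptide (50 nM) in PBS pH 7.4, 0.01% Tween-20. Compounds added for 30 min at room temperature. Complex disruption read by AlphaScreen with streptavidin donor/nickel chelate acceptor beads (10 ug/mL each).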

[9] = target: Methanococcus maripaludis chaperonin (MmCpn) (UniProt Q6LX38); test: High-Throughput Screening for Modulators of Cytosolic Chaperonin Activity: MmCpn Primary Screen (AID 488978); note: 0% is about no effect
Outline: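 HTRF readout (320 nm excitation, 590/665 nm emission) of ADP generated by 50 nM MmCpn hydrolysing 30 uM ATP during 10 min at 37C; compound preincubated 5 min RT.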

[10] = target: Transient receptor potential cation channel subfamily V member 1 (Homo sapiens) (UniProt Q8NER1); test: HTS Assay for Compounds that Act as Enhancers of the Vanilloid Receptor 1 (AID 488979); note: 0% is about no effect
Outline: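 Calcium influx kinetics via Fluo-8 (480/520 nm) in TRPV1-expressing cells, 2000/well cultured overnight at 35.5C. Compound-alone read 3 min (agonist phase), followed by EC20 capsaicin challenge for 2 min (enhancer phase).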

[11] = target: D(1A) dopamine receptor (Homo sapiens) (UniProt P21728); test: HTS Assay for Allosteric Agonists of the Human D1 Dopamine Receptor: Primary Screen for Agonists (AID 488981); note: 0% is about no effect
Outline: (§1)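 Calcium flux in an inducible, force-coupled HEK293 Trex D1 line (overnight at 30 C): agonist mode is the 180 s kinetic read after compound; potentiator mode is the following 180 s read after dopamine at EC20.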

[12] = target: D(1A) dopamine receptor (Homo sapiens) (UniProt P21728); test: HTS Assay for Allosteric Agonists of the Human D1 Dopamine Receptor: Primary Screen for Potentiators (AID 488982); note: 0% is about no effect
Outline: as §1

[13] = target: D(1A) dopamine receptor (Homo sapiens) (UniProt P21728); test: HTS Assay for Allosteric Agonists of the Human D1 Dopamine Receptor: Primary Screen for Antagonists (AID 488983);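 note: calcium flux response to an EC80 dopamine challenge measured with no-wash dye; nearly all actives have a fitted effect of over 65% in size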; note: potency is the fitted concentration of half-maximal effect
Outline: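 Tetracycline-induced HEK293 T-REx D1 line, force-coupled to calcium flux, read with no-wash calcium dye. Compound added after 10 s baseline, read 180 s for agonism, then EC80 dopamine added and read a further 180 s.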

[14] = Validation screen for small molecules that induce genotoxicity in human embryonic kidney (HEK293T) cells expressing luciferase-tagged ELG1 (AID 493106); note: 0% is about no effect
Outline: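 HEK293T cells expressing luciferase-tagged ELG1, 2,000 cells/well, exposed to compound 16 hr at 37 °C, 5% CO2. Luciferase read after ONE-Glo, 30 min at room temperature; increased signal indicates genetic stress.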

[15] = target: ATPase family AAA domain-containing protein 5 (Homo sapiens) (UniProt Q96QE3); test: Validation screen for small molecules that inhibit ELG1-dependent DNA repair in human embryonic kidney (HEK293T) cells expressing luciferase-tagged ELG1 (AID 493107);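 note: cells co-treated with the DNA-damaging agent 5-fluorouridine alongside compound; series mostly up to about 46 µM; % is set by controls: 0 for no effect and ±100 for the full control effect; inhibitors lower the ELG1-luciferase luminescence signal; nearly all actives have a fitted effect of over 70% in size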
Outline: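 HEK293T cells expressing luciferase-tagged ELG1, 2,000 per well, treated with 5-fluorouridine plus compound for 16 h at 37 C. ONE-Glo luminescence after 30 min at room temperature reports ELG1 reporter level.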

[16] = target: Thyrotropin-releasing hormone receptor (Homo sapiens) (UniProt P34981); test: qHTS for Small Molecule Agonists and Allosteric Enhancers of Human TRH Receptor: Validation Screen for Agonists (AID 493127;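 active = calcium activation more than 3 SD above the typical response in the agonist read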; note: 0% is about no effect); details: TRH receptor agonist cell assay; at 2 µM; stronger effect = higher value
Outline: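 TRHR cells loaded with fluo-8 calcium dye; FDSS kinetic fluorescence (Ex 480/Em 530) read at 1 s/cycle after 23 nL compound addition. Agonist-mode calcium response recorded before the 10 nM TRH (EC20) addition.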

[17] = Nrf2 qHTS screen for inhibitors: Validation (AID 493153; active = well fitted inhibition curve with a large enough effect in the main read-out, with a control signal flat, not every such curve was filed as active); details: Potency: luciferase luminescence; viability change: measured here: cytotoxicity max response
Outline: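 A549 cells carrying ARE-firefly luciferase reporter, 5000 cells/well in 5% FBS OPTI-MEM, treated with compound over a concentration series for 18-24 h at 37 C. Luciferase luminescence gave Nrf2 activity; CellTiter-Fluor fluorescence gave viability.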

[18] = qHTS for Inhibitors of Cell Surface uPA Generation: Validation Assay (AID 493164); note: 0% is about no effect
Outline: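 RAW 264.7 cells (4000/well) were plated overnight, then exposed for 18 h at 37 C, 5% CO2 to compounds in a 7-point 1:5 titration (2.45 nM–38.3 uM final). Intracellular ATP was read by ATP-Lite luminescence.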

[19] = target: ATP-dependent 6-phosphofructokinase (Trypanosoma brucei brucei) (UniProt O15648); test: qHTS Assay to Find Inhibitors of T. brucei phosphofructokinase: hit validation (AID 492961);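 note: luminescence reports ADP formed as PFK phosphorylates fructose-6-phosphate with ATP; series mostly up to about 51 µM; % is set by controls: 0 for no effect and ±100 for the full control effect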
Outline: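 In this biochemical qHTS validation, titrated compounds were tested against 1.25 nM PFK with 0.1 mM ATP and 0.5 mM F6P. Percent activity came from controls lacking or containing enzyme.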

Beta-2 adrenergic receptor (Homo sapiens), sequence (P07550 whole entry, looked up): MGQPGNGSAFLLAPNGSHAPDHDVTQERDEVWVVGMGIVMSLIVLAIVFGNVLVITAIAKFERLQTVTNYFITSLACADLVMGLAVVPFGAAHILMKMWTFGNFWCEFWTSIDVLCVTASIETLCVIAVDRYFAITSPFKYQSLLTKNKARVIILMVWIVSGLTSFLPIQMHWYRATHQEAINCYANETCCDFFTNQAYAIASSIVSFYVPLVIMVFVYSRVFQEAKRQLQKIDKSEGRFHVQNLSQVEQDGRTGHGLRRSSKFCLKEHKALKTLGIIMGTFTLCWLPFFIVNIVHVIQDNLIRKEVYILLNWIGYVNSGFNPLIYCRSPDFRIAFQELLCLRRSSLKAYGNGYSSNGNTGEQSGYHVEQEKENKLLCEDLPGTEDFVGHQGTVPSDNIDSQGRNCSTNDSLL
D(1A) dopamine receptor (Homo sapiens), sequence (P21728 whole entry, looked up): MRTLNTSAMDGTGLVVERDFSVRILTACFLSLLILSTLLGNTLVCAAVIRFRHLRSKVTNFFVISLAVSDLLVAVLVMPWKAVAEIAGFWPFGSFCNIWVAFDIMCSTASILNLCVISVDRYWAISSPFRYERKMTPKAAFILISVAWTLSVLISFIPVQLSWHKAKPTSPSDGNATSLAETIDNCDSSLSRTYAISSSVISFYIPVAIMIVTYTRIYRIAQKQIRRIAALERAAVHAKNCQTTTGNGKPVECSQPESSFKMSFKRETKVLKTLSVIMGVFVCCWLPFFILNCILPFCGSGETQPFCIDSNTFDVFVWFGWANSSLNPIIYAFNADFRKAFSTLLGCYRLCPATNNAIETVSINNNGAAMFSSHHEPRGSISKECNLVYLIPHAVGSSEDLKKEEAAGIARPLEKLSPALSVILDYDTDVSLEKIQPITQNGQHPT
M-phase phosphoprotein 8 (Homo sapiens), sequence (Q99549 whole entry, looked up): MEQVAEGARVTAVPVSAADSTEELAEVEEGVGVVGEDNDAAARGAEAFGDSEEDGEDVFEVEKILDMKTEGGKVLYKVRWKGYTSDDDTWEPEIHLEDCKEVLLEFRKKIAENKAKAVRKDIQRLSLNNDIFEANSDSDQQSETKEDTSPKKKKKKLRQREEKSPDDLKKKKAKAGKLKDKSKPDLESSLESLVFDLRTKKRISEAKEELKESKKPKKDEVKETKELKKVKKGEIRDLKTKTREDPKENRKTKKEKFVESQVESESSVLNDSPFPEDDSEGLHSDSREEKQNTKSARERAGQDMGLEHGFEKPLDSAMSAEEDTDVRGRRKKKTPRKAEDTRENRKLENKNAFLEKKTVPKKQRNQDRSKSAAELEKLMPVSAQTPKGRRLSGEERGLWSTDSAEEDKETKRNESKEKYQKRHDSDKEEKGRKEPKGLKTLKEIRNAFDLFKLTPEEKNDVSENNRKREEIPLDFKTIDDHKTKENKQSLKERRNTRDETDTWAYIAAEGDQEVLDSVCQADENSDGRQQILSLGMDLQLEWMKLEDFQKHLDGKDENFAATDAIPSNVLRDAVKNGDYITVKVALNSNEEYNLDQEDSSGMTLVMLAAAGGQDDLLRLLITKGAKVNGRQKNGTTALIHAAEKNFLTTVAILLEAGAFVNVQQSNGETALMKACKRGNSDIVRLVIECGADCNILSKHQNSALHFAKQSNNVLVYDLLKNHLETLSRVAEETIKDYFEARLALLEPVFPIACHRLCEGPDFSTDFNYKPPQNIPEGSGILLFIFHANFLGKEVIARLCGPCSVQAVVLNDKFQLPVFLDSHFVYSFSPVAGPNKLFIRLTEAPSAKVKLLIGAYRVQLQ
Flap endonuclease 1 (Homo sapiens), sequence (P39748 whole entry, looked up): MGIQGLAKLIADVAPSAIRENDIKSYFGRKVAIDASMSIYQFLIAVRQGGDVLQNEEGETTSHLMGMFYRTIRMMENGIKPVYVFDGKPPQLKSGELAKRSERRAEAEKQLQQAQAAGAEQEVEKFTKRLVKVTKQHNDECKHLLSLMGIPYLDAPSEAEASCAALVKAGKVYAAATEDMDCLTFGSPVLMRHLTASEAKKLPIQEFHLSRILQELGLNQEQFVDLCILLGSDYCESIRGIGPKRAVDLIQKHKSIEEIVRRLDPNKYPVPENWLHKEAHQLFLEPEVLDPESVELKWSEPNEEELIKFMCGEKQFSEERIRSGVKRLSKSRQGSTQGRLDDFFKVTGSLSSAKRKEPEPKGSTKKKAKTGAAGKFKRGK
ATPase family AAA domain-containing protein 5 (Homo sapiens), sequence (Q96QE3 whole entry, looked up, the tested form may be a part): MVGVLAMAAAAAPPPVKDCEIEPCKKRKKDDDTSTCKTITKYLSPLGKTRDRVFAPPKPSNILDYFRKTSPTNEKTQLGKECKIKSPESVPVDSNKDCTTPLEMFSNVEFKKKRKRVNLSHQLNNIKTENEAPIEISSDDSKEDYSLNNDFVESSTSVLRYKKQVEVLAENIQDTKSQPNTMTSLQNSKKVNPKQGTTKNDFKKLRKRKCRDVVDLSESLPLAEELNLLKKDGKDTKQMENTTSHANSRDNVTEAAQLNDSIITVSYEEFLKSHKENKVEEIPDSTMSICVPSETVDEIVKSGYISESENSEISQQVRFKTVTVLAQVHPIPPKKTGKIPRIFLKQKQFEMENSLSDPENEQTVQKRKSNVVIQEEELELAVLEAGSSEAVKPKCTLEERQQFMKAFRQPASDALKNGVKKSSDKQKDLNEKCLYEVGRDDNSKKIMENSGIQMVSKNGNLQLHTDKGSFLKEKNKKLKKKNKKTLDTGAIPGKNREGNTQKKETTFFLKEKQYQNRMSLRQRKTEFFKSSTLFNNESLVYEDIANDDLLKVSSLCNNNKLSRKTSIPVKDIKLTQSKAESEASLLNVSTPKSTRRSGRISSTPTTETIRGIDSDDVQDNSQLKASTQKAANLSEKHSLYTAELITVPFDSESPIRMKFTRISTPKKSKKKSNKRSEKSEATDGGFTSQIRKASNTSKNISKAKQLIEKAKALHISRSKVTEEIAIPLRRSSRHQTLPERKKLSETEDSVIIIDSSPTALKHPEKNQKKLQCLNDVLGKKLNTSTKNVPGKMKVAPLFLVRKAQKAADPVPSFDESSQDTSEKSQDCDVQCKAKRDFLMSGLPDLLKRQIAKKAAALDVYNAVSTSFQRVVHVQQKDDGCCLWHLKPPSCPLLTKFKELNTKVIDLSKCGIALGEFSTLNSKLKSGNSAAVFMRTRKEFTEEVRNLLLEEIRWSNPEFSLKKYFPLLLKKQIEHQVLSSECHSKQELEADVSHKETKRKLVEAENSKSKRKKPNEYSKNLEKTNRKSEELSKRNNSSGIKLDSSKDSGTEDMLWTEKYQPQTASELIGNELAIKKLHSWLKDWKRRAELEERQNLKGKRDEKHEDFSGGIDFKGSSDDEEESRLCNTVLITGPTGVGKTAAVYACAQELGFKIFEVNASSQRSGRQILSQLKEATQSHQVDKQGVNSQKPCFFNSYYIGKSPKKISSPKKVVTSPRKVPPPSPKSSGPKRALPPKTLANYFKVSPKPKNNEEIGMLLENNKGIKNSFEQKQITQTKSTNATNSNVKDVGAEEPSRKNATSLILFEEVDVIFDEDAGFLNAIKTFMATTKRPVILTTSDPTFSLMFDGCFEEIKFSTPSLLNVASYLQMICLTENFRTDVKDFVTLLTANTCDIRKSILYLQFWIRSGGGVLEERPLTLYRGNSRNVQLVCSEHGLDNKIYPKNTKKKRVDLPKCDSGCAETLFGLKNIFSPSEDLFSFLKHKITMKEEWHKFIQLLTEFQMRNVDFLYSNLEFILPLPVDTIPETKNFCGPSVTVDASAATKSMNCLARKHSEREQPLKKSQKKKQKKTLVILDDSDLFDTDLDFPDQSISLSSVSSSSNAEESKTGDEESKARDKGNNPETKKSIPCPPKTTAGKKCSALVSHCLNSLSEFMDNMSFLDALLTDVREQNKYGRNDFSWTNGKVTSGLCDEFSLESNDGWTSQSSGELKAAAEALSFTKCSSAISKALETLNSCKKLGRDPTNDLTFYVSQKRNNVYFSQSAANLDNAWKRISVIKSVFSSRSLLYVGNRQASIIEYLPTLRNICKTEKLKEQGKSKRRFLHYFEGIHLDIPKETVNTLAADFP
Chromobox protein homolog 1 (Homo sapiens), sequence (P83916 whole entry, looked up): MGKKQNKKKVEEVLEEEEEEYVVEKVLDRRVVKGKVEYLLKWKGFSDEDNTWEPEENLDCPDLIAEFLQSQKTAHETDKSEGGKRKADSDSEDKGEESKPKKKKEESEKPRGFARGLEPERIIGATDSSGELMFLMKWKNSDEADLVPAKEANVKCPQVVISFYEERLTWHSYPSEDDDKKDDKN
Thioredoxin reductase 1, cytoplasmic (Rattus norvegicus), sequence (O89049 whole entry, looked up): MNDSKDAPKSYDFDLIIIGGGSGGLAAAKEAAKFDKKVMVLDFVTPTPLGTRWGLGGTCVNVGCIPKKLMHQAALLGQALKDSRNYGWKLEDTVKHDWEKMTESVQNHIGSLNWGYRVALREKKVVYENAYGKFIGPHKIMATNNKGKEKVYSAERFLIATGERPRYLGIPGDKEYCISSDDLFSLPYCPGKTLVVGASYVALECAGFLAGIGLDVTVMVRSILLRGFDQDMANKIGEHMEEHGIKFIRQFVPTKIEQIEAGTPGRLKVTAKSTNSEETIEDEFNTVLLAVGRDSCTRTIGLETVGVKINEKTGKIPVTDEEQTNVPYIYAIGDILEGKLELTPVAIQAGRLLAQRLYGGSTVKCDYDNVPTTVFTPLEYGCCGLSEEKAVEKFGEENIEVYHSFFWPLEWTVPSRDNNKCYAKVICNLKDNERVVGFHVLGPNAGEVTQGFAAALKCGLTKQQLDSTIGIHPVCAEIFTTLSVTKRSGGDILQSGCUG
Thyrotropin-releasing hormone receptor (Homo sapiens), sequence (P34981 whole entry, looked up): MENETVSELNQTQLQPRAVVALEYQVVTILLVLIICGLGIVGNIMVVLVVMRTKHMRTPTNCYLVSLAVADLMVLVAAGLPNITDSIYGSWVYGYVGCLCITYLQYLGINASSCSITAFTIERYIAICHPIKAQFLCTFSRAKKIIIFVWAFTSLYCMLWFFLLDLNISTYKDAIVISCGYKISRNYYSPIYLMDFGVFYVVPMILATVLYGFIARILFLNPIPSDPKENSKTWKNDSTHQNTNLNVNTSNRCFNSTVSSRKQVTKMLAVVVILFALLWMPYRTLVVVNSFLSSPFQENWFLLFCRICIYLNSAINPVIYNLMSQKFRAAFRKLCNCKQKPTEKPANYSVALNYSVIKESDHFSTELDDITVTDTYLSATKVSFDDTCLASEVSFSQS

NC1CCN(c2cccc(Cl)n2)CC1
inactive: outcome [1] | outcome [2] | Potency [3] | Potency [4] | outcome [5] | Potency [6] | Potency [7] | Potency [8] | Potency [9] | outcome [10] | Potency [11] | outcome [12] | Potency [13] | Potency [14] | outcome [15] | activation [16] 1.06% | Potency [17] | outcome [18]
-3.84%: viability change [17]

CC(C)(C)c1onc(OCP(=O)(O)O)c1CC(N)C(=O)O (stereo unspecified)
4.09% and -1.93%: viability change [17]
inactive: outcome [1] | outcome [2] | Potency [3] | Potency [4] | outcome [5] | Potency [6] | Potency [7] | Potency [8] | Potency [9] | outcome [10] | Potency [11] | outcome [12] | Potency [13] | Potency [14] | outcome [15] | activation [16] 1% | Potency [17] | outcome [18]

CC(CN1c2ccccc2Sc2ccccc21)N(C)C (stereo unspecified)
active: Potency [7] 39.8 µM | Potency [8] 39.8 µM | Potency [13] 10 µM
inactive: outcome [1] | outcome [2] | outcome [5] | Potency [6] | Potency [9] | Potency [11] | outcome [12] | Potency [14] | outcome [15] | activation [16] 3.12% | Potency [17] | outcome [18]
5.51%: viability change [17]

CNC(=O)Oc1ccc2c(c1)[C@]1(C)CCN(C)[C@@H]1N2C
11.7%: viability change [17]
inactive: outcome [1] | outcome [2] | Potency [4] | outcome [5] | Potency [6] | Potency [8] | Potency [9] | outcome [10] | Potency [11] | outcome [12] | Potency [13] | Potency [19] | Potency [14] | outcome [15] | activation [16] 1% | Potency [17] | outcome [18]

Cc1cc(N)c2ccccc2[n+]1CCCCCCCCCC[n+]1c(C)cc(N)c2ccccc21
active: Potency [6] 21.2 µM | Potency [7] 50.1 µM
inactive: outcome [1] | outcome [2] | outcome [5] | Potency [9] | outcome [10] | Potency [11] | outcome [12] | Potency [19] | Potency [14] | activation [16] 0.812% | outcome [18]

CCN(CC)CCOC(=O)C1(C2CCCCC2)CCCCC1
inactive: outcome [1] | outcome [2] | Potency [3] | Potency [4] | outcome [5] | Potency [6] | Potency [7] | Potency [8] | Potency [9] | outcome [10] | outcome [12] | Potency [14] | outcome [15] | activation [16] -6.69% | Potency [17] | outcome [18]
-2.64%: viability change [17]

C#CCN(C)Cc1ccccc1
1.01%: viability change [17]
inactive: outcome [1] | outcome [2] | Potency [4] | outcome [5] | Potency [6] | Potency [7] | Potency [8] | Potency [9] | Potency [11] | outcome [12] | Potency [13] | Potency [19] | Potency [14] | outcome [15] | activation [16] 0.562% | Potency [17] | outcome [18]

COc1ccc(Cl)cc1C(=O)NCCc1ccc(S(=O)(=O)NC(=O)NC2CCCCC2)cc1
inactive: outcome [1] | outcome [2] | Potency [4] | outcome [5] | Potency [6] | Potency [7] | Potency [8] | Potency [9] | outcome [10] | Potency [11] | outcome [12] | Potency [13] | Potency [14] | outcome [15] | activation [16] 1% | outcome [18]

C[C@](N)(Cc1ccc(O)cc1)C(=O)O
inactive: outcome [1] | outcome [2] | Potency [3] | outcome [5] | Potency [6] | Potency [7] | Potency [8] | Potency [9] | outcome [10] | Potency [11] | outcome [12] | Potency [13] | Potency [19] | Potency [14] | outcome [15] | Potency [17] | outcome [18]
3.53%: viability change [17]

CCN(CC)C(C)CN1c2ccccc2Sc2ccccc21 (stereo unspecified)
active: Potency [8] 0.0299 µM
-0.429%: viability change [17]
inactive: outcome [1] | outcome [2] | outcome [5] | Potency [6] | Potency [7] | Potency [9] | Potency [11] | outcome [12] | Potency [13] | Potency [14] | outcome [15] | Potency [17] | outcome [18]

CC(C)(C(=O)O)c1ccc(C(O)CCCN2CCC(C(O)(c3ccccc3)c3ccccc3)CC2)cc1 (stereo unspecified)
5.93%: viability change [17]
inactive: outcome [1] | outcome [2] | Potency [4] | outcome [5] | Potency [6] | Potency [7] | Potency [8] | Potency [9] | outcome [10] | Potency [11] | outcome [12] | Potency [13] | Potency [14] | outcome [15] | activation [16] -0.125% | Potency [17] | outcome [18]

CC(=O)OCC(=O)[C@@]1(O)CC[C@H]2[C@@H]3CCC4=CC(=O)CC[C@]4(C)[C@H]3C(=O)C[C@@]21C
3.82%: viability change [17]
inactive: outcome [1] | outcome [2] | Potency [3] | Potency [4] | outcome [5] | Potency [6] | Potency [7] | Potency [8] | Potency [9] | outcome [10] | Potency [11] | outcome [12] | Potency [13] | Potency [14] | outcome [15] | activation [16] 1.06% | Potency [17] | outcome [18]
